# Hits are enriched below; roughly 2.2% of the tested compounds scored in any of these assays.
# APP transl inh: APP translation inhibition; SH-SY5Y APP 5'UTR-luciferase reporter, luminescence; inhibition, % at 2 µM; 0.82% of 190,000 active;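 active = inhibition above a set limit, derived from the sample mean plus 3 SD, cut at about 45% in these data; inconclusive = one replicate passes the limit while the other fails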
# Ba/F3 V617F tox: lowers viability of Ba/F3 cells expressing EpoR and JAK2V617F; 1.1% of 220,000 active; AID 1446; ATP luminescence; inhibition, % at 5.6 µM;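 active = inhibition above the campaign mean plus 3 SD over all tested compounds, cut at about 24% in these data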;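 also: cytokine-independent growth of Ba/F3 cells driven by EpoR plus mutant JAK2; 0% = DMSO-treated cells and 100% = JAK inhibitor I control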
# IEC-6 cytotox: kills IEC-6 intestinal cells in KLF5 counter-screen; 0.78% of 290,000 active; IEC-6 cytotoxicity, luminescence viability; inhibition, % at 5 µM; AID 1825;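 also: 0% = plate median of test compound wells and 100% = cytotoxic reference compound wells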
# aSyn UTR inh: 5' untranslated region of α-synuclein, MLPCN primary screen; alpha-synuclein 5'UTR reporter, inhibitor activity; inhibition, % (tested at 7.5 µM); 0.82% of 300,000 active; AID 1813; in the data active = inhibition above about 60%; inconclusive = no clear call, values can overlap the other calls;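 also: H4 neuroglioblastoma cells stably carrying SNCA 5'UTR luciferase fusion; 0% = DMSO wells and 100% = positive control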
# BaF3 parental: counter-screen for JAK2V617F inhibitors: parental Ba/F3 viability inhibitors; 1.1% of 220,000 active; CellTiter-Glo ATP luminescence; inhibition, % at 5.6 µM;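 active = inhibition above a per-campaign cutoff, the mean inhibition of all tested compounds plus 3 SD, cut at about 27% in these data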;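 also: 0% = DMSO wells and 100% = JAK Inhibitor I control wells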
# KLF5 inhibitor: suppresses KLF5 promoter-driven expression. DLD-1 KLF5 promoter-luciferase reporter, luminescence. inhibition, % at 5 µM. 0.23% of 290,000 active;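 active = inhibition above a per-plate limit of that plate's mean compound inhibition plus 3 SD, cut at about 60% in these data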;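 also: 0% = DMSO wells and 100% = LY294002 at 200 µM; higher means less KLF5 promoter-driven luciferase light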
# IEC-6 cytotox cf: IEC-6 cytotoxicity, confirmation assay; shares compounds with IEC-6 cytotox; IEC-6 rat intestinal epithelial viability, luminescence; inhibition, % at 5 µM; 63% of 1,900 active; AID 1907;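 also: 0% = vehicle and 100% = reference cytotoxic drug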
# * = called active by the depositor; ? = inconclusive; nt = no result given. Rule as the data show it, unless noted: active = inhibition above about 22%; inactive = the rest.
SMILES,APP transl inh,Ba/F3 V617F tox,IEC-6 cytotox,aSyn UTR inh,BaF3 parental,KLF5 inhibitor,IEC-6 cytotox cf
COc1cc2c(cc1OC)CN(C(=O)/C=C/c1cccs1)CC2,nt,81.3*,59.3*,30.6,62.6*,47.4,52.0*
COc1ccc(-c2cn(-c3ccc(OC)cc3)c3[n+]2-c2ccccc2CC3)cc1,-3.6,94.7*,24.7*,0.2,77.0*,-30.7,26.4*
O=C(Nc1ccnn1C1CCN(C(=O)c2cc(Cl)ccc2F)CC1)C1CCOC1 (configuration not stated),nt,nt,-0.4,5.1,nt,-16.1,nt
COc1ccccc1/C=N/n1cnnc1,-4.4,-1.8,2.3,3.4,-0.2,7.9,nt
Cn1nnnc1SCCNC(=O)C1CCC(=O)N(Cc2ccc(Cl)cc2)C1 (configuration not stated),nt,nt,0.7,-4.1,nt,0.7,nt
CC(NC(=O)c1ccc([N+](=O)[O-])o1)C12CC3CC(CC(C3)C1)C2 (configuration not stated),nt,nt,60.0*,-168.0,nt,-6.9,5.3
CCN1/C(=C/C=C/c2oc3ccc(-c4ccccc4)cc3[n+]2CC)Oc2ccc(-c3ccccc3)cc21,74.1*,99.8*,61.4*,140.4*,78.2*,14.7,4.6
O=C(O)Cc1ccc(NC(=O)Nc2ccc3c(c2)OCO3)cc1,nt,nt,-0.5,-43.1,nt,-85.0,nt
OCC[n+]1ccc(/C=C/c2c[nH]c3ccccc23)cc1,16.4,90.2*,56.3*,-12.2,84.4*,6.3,5.0
Cc1cc(C)c(NC(=S)N2CCC(N(C)CC3CCCO3)CC2)c(C)c1 (configuration not stated),16.0,-7.0,26.9*,-46.5,1.8,-2.8,-6.6
COc1cc(OC)c(NC(=O)CCNS(=O)(=O)c2ccc3c(c2)CC(C)N3C(C)=O)cc1Cl (configuration not stated),nt,nt,-6.9,-9.6,nt,6.4,nt
O=c1c(Cl)c(Cl)cnn1Cc1nnc(-c2ccccc2Br)o1,94.2*,16.4,30.4*,-66.1,-1.2,-11.1,21.8
COc1ccc(OC)c(/C=N/N2CCN(c3ccc(Cl)cc3)CC2)c1,nt,nt,7.0,-5.2,nt,-4.1,nt
Cc1ccc(NC(=O)CCNS(=O)(=O)c2ccc3[nH]c(=O)oc3c2)cc1N(C)C,nt,nt,-5.3,20.9,nt,-26.7,nt
Cc1nc([N+](=O)[O-])c(Sc2nc3ccccc3[nH]2)n1Cc1ccccc1,13.0,4.1,9.0,-2.9,2.9,-4.5,nt
Cc1ccc(OCC(=O)Nc2ccc([N+](=O)[O-])cc2)cc1,1.8,-5.8,-7.9,-10.2,0.5,1.1,nt
CC(Oc1cccc2ccccc12)C(=O)N/N=C/c1cccnc1 (configuration not stated),nt,nt,4.6,11.6,nt,-24.1,nt
CCOC(=O)N1CCc2c(sc3c2c(=O)n(-c2ccc(CC)cc2)c(=O)n3CC(=O)NCC2CCCO2)C1 (configuration not stated),nt,nt,25.9*,29.6,nt,-1.9,7.5
Cn1c(=O)c2cc(S(=O)(=O)Nc3ccc4c(c3)OCO4)ccc2n(C)c1=O,19.3,6.4,22.3*,28.2,15.6,-0.3,21.2
COc1cc(/C=C/c2ccc3cccc(O)c3n2)cc(OC)c1OC,nt,nt,30.4*,-23.7,nt,-0.2,3.8
CCOCCc1nn2c(=O)cc(CSCC(=O)Nc3cc(C)cc(C)c3)nc2s1,nt,nt,-5.8,9.2,nt,6.0,nt
C/C(=N/NC(=O)c1ccc(C(C)(C)C)cc1)c1ccccn1,nt,nt,nt,57.4,nt,nt,nt
CCOC(=O)Nc1ccc2nc(N3CCCCCC3)sc2c1,nt,78.5*,67.0*,-313.0,67.0*,-24.0,60.0*
Cc1ccc2ccc3ccc(C)nc3c2n1,nt,nt,90.6*,72.0*,nt,51.0,37.1*
Cc1c(OC(C)C(=O)N2C[C@H]3C[C@@H](C2)c2cccc(=O)n2C3)ccc2c3c(c(=O)oc12)CCCC3 (some centres not stated),nt,nt,-0.2,1.5,nt,-24.8,nt
SMILES,APP transl inh,Ba/F3 V617F tox,IEC-6 cytotox,aSyn UTR inh,BaF3 parental,KLF5 inhibitor,IEC-6 cytotox cf
COc1cc2c(cc1OC)C(COc1ccc([N+](=O)[O-])cc1)NCC2 (configuration not stated),nt,nt,8.9,20.1,nt,1.2,nt
CCOC(=O)c1ccc(NC(=O)c2nc(S(=O)(=O)Cc3ccccc3)ncc2Cl)cc1,nt,nt,49.9*,?,nt,22.9,16.3
CC(=O)NC1=NN(C(C)=O)C(C)(c2cccs2)S1 (configuration not stated),5.4,62.1*,56.5*,39.2,61.6*,8.2,38.0*
CCOC(=O)Nc1cc(=O)c2ccccc2o1,-10.8,69.3*,44.0*,-19.2,59.7*,35.1,22.9*
COC(=O)Nc1ccc(S(=O)(=O)N2CCCc3cccc(O)c32)cc1,0.8,3.8,16.5,-11.6,12.0,-6.9,nt
O=C(NCC(=O)N1CCN(c2ccccn2)CC1)c1ccc(Br)o1,nt,nt,6.9,-6.3,nt,-12.0,nt
Nc1nonc1-n1nnc(C(=O)N/N=C/c2ccccc2F)c1CN1CCc2ccccc21,nt,nt,-3.1,0.0,nt,-8.4,nt
O=c1c2oc3ccccc3c2ncn1Cc1ccccc1F,-4.4,-5.3,33.8*,-9.9,-0.5,-27.3,12.2
O=[N+]([O-])c1ccc(Cl)c(C2Nc3cccc4cccc(c34)N2)c1,4.7,100.1*,69.7*,25.8,102.5*,17.1,35.2*
CCCC1=Nc2cc(C(=O)N3CCC(C(=O)OCC)CC3)ccc2Sc2ccccc21,nt,nt,1.9,14.8,nt,-10.2,nt
COc1cc2nc(N(CCCN(C)C)C(=O)c3ccc(S(=O)(=O)N4CCc5ccccc5C4)cc3)sc2cc1OC,nt,nt,nt,-10.9,nt,nt,nt
CCCCN(C(=O)CSCc1c(C)noc1C)c1c(N)n(CCCC)c(=O)[nH]c1=O,nt,nt,nt,-6.3,nt,nt,nt
COc1ccc(C(=O)c2ccc(N(C)C)cc2)c(OC)c1,78.1*,49.7*,54.2*,36.6,52.0*,33.2,52.9*
CC(C)C(=O)N1CCN(c2ccc(NC(=O)c3ccc(Br)o3)cc2)CC1,-16.8,-1.7,0.3,-13.8,1.6,-32.9,nt
COc1ccc(S(=O)Cc2ccc(C(=O)N3CCN(c4cccc(C)c4C)CC3)o2)cc1 (configuration not stated),nt,nt,31.9*,35.8,nt,24.6,37.4*
Cc1cc2nc3c(=O)[nH]c(=S)[nH]c3nc2cc1NC(=O)C(F)(F)F,nt,nt,-5.7,-11.2,nt,-28.9,nt
O=C(Oc1ccccc1-c1nnco1)c1ccc(Cl)cc1,-4.6,4.3,33.3*,13.0,4.9,-8.8,-6.4
COc1ccc(N/C=C/C(=O)c2ccc(OC)c(OC)c2)cc1,nt,0.0,5.7,-26.6,-4.6,-12.7,nt
CCC(=O)Nc1ccc(NC(=S)NC(=O)Cc2ccccc2)cc1,-17.0,-2.7,4.1,-15.4,6.9,-52.0,nt
Cc1ccc(-n2nc(C(=O)N3CCOCC3)cc2-c2ccc(Cl)cc2)cc1,-19.0,-0.5,-3.9,-4.9,3.0,1.8,nt
O=C(NCCCO)c1cc2ccccc2[nH]1,-11.2,5.6,-2.1,-8.9,5.1,-2.3,nt
Cc1cccc(NC(=S)N(CCN(C)C)Cc2cc3cccc(C)c3[nH]c2=O)c1,10.9,-3.7,-0.6,2.1,1.7,-24.8,nt
COc1ccc(Nc2nc(-c3ccncc3)nc3ccccc23)cc1,nt,nt,30.4*,-7.4,nt,-34.3,18.9
CC1=C/C(=N\NC(=S)Nc2cccnc2)CC(C)(C)C1,-0.6,8.2,29.2*,-24.9,6.7,-8.4,59.4*

# Bioassay records: PubChem BioAssay, several laboratories
